Measurements reported in PubChem BioAssay (EPA / NIEHS).
Records with an inconclusive call do not appear. The source made the active and inactive calls. The calls were made as follows: active = hit-call score of the fitted dose curve at least 0.9, where 1 is the maximum; inconclusive = response in the unintended direction; inactive = score below 0.9.

Target: human Caspase 10 (CASP10), CASP10 (gene 843) (UniProt Q92851)
Experiment: NVS_ENZ_hCASP10: NovaScreen (NVS) Enzymatic Assay for human Caspase 10 (CASP10) (AID 2283133)
Protocol: NVS_ENZ_hCASP10 is a biochemical, single-readout assay that uses extracted gene-proteins from E. coli in a cell-free assay. Measurements were taken 1 hour after chemical dosing in a 96-well plate.NVS_ENZ_hCASP10 is one of one assay component(s) measured or calculated from the NVS_ENZ_hCASP10 assay. It is designed to make measurements of enzyme activity, a form of enzyme reporter, as detected with fluorescence intensity signals by Fluorescence technology.Data from the assay component NVS_ENZ_hCASP10 was analyzed into 1 assay endpoint. This assay endpoint, NVS_ENZ_hCASP10, was analyzed in the positive analysis fitting direction relative to DMSO as the negative control and baseline of activity. Using a type of enzyme reporter, loss-of-signal activity can be used to understand changes in the enzymatic activity as they relate to the gene CASP10. Furthermore, this assay endpoint can be referred to as a primary readout, because this assay has produced multiple assay endpoints where this one serves a enzymatic activity function. To generalize the intended target to other relatable targets, this assay endpoint is annotated to the protease intended target family, where the subfamily is cysteine protease.
Binding assays used specific radioligands (tritiated, iodinated) with non-radioactive competitive displacement ligands in agonist or antagonist protocols (as indicated) and various reference compounds and inhibitors to titrate specific binding to receptors and transporters. Most enzyme assays (CYPs, kinases, phosphatases, proteases, HDACs) used recombinant protein and specific substrates (fluorescence mostly, some colorimetric and radioactive) and inhibitors, followed by a biochemical separation of substrate and product. All assays for the biochemical HTS were initially run in duplicate at a single concentration (10 uM for CYP450 assays and 25 uM for all others). Assay-chemical combinations meeting a pre-defined threshold (e.g., 30% inhibition and other criteria defined below) were then run in singleton concentration-response format with maximum concentration of 20 uM for CYPs and 50 uM for all others. Each assay was run with positive and negative controls, and concurrent controls on every plate. The follow-up (secondary) screen tested active chemical-pairs in concentration series, as well as a few additional assays not tested in the primary screen, some selected negative inactives, and several cases re-run in the concentration series for confirmatory purposes.

Sequence of human Caspase 10 (CASP10), CASP10 (gene 843) (Q92851 whole entry, looked up): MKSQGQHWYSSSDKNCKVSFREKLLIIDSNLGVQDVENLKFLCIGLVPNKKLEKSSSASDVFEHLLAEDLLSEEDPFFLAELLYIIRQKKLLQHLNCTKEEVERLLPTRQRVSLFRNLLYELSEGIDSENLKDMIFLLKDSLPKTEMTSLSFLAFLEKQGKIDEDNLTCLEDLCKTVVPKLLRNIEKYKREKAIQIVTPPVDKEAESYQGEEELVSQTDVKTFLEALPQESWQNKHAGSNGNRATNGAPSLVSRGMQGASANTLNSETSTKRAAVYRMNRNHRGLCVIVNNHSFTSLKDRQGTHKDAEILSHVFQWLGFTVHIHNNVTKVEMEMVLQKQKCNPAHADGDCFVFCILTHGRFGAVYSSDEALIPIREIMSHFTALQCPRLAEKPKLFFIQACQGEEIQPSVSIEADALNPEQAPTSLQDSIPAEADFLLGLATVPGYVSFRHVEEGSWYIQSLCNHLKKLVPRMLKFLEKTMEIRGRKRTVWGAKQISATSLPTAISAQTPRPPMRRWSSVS

| SMILES | outcome | AC50 |
| --- | --- | --- |
| COc1ccc2c(c1)c(CC(=O)O)c(C)n2C(=O)c1ccc(Cl)cc1 | inactive |  |
| Cc1c2ccccc2c(C)c2c1ccc1ccccc12 | inactive |  |
| CN1C(=O)N(c2ccccc2Br)Cc2cnc(Nc3ccc4c(c3)OCC(CO)O4)nc21 (stereo not given) | inactive |  |
| O=C(O)c1[nH]n(-c2ccc(S(=O)(=O)O)cc2)c(=O)c1N=Nc1ccc(S(=O)(=O)O)cc1 | inactive |  |
| CCCCCCCCCCCCCCCCOS(=O)(=O)O | inactive |  |
| C[Si]1(C)O[Si](C)(C)O[Si](C)(C)O[Si](C)(C)O1 | inactive |  |
| CCCCCCCCCCCCCCOS(=O)(=O)O | inactive |  |
| S=C(S)NCCNC(=S)S.[Mn+2].[S-]C([S-])=NCCN=C([S-])[S-].[Zn+2] | inactive |  |
| Cc1oc(-c2ccccc2)nc1CCOc1ccc(C[C@H](Nc2ccccc2C(=O)c2ccccc2)C(=O)O)cc1 | inactive |  |
| CN(C)c1ccc(C(=C2C=CC(=[N+](C)C)C=C2)c2ccc(N(C)C)cc2)cc1 | inactive |  |
| CN1C(=O)CC[C@H]1c1cccnc1 | inactive |  |
| O=C1CCC(C2CCCCC2)CC1 | inactive |  |
| CCN(Cc1cccc(S(=O)(=O)O)c1)c1ccc(C(=C2C=CC(=[N+](CC)Cc3cccc(S(=O)(=O)O)c3)C=C2)c2ccccc2S(=O)(=O)[O-])cc1 | inactive |  |
| O=C(O)CCCCC(=O)O |  | 11.4 µM (active) |
| Oc1cc2ccccc2c2ccccc12 |  | 11.1 µM (active) |
